Pf growth 48h = inhibits P. falciparum growth in the first generation, 48 h; Potency, µM (highest dose often 28.7 µM), inactives show top-dose activity change, negative = inhibition, hits mostly inhibitors; 310,000 compounds, 5.9% hits; P. falciparum luciferase growth in erythrocytes, 48 h; further: potency means the concentration at half of the fitted maximal effect; on the % scale 0 is the no-effect control and ±100 the full control effect
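Here the parasites carry a stable luciferase gene and grow inside erythrocytes in Albumax-based RPMI medium with compound for one erythrocytic cycle. Activity is scored as loss of luminescent signal.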
FBPA Giardia inh = inhibitors of Giardia lamblia fructose-1,6-bisphosphate aldolase | A8B2U2 | purified Giardia FBPA | Potency, µM (titrated, usually from 59.6 µM), for inactives: at the highest dose activity, negative = inhibition, most hits filed as inhibitors | 290,000 compounds, 0.71% hits | AID 2451; further: potency means the concentration at half of the fitted maximal effect; on the % scale 0 is the no-effect control and ±100 the full control effect; nearly all actives have a fitted effect of over 55% in size
Target sequence (A8B2U2 whole entry, looked up): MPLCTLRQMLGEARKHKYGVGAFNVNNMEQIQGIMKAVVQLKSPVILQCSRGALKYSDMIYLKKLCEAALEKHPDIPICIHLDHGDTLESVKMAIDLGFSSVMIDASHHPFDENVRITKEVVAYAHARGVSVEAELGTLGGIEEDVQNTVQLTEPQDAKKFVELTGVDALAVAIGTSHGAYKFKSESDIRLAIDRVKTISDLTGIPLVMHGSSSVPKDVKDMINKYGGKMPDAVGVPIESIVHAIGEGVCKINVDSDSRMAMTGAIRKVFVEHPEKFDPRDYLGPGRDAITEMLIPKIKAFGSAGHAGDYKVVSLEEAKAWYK
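40 nM FBPA preincubated 10 min at RT with compound (up to 57.5 uM final), then substrate plus GAPDH/TPI/NAD/arsenate coupling and diaphorase/resazurin added. Fluorescence read after 20 min at RT, 525/598 nm.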
Shiga toxin inh = blocks Shiga toxin action in Vero cells; Vero cells, Shiga toxin protein synthesis inhibition reporter; inhibition, % at 38.7 µM; 290,000 compounds, 9.2% hits; AID 2315; in the data active means inhibition mostly above about 28%, no sharp cut-off; inactive means mostly below about 43%; further: 0% is about no effect
NS1 inh = inhibitors of influenza NS1 protein function; Potency, µM (titrated, usually from 46.1 µM), for inactives: at the highest dose activity, positive = more growth; AID 2326; 270,000 compounds, 0.4% hits; calls by dose curve; further: potency means the concentration at half of the fitted maximal effect; actives are rising curves; nearly all actives have a fitted effect of over 50% in size
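OD600 was taken as the measure of yeast growth restored by compound in an NS1-expressing S. cerevisiae strain. Cells had been washed out of glucose medium and diluted 1:100 into galactose -URA medium, pH 6.0.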
Pf growth 96h = P. falciparum growth inhibition at 96 hours; P. falciparum luciferase reporter growth, 96 h; Potency, µM (titrated, usually from 28.7 µM), without a hit: top-dose activity change, negative = inhibition, usual class: inhibitors; 320,000 compounds, 6.9% hits; AID 504834; further: potency means the concentration at half of the fitted maximal effect; on the % scale 0 is the no-effect control and ±100 the full control effect
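Readout is luminescence from an integrated firefly luciferase in P. falciparum. Red cells, 2% hematocrit and 0.05% parasitemia final, were cultured with compound through two parasite generations (96 hours) at 37 C, 5% CO2.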
Cycloheximide cs = counter-screen for Shiga toxin inhibitors: cycloheximide protein synthesis inhibition | max response, % | cell reporter, cycloheximide protein synthesis inhibition counterscreen | 300,000 compounds, 12% hits; in the data active means max response mostly above about 13%, no sharp cut-off; inactive means mostly below about 14%; further: read at 38.3 µM for the half of the compounds with a filed dose; 0% is about no effect
* = called active by the depositor. In the library only some 21% were active in any assay of this set; here they are far more common. Unless noted, the call rests on the fitted dose curve; in most records, active means well fitted curve in the direction sought with a large enough effect; inconclusive means small, poorly fitted or top-dose-only effect, or another doubt; inactive means no such curve, though single readings can be large; an effect the other way counts as inactive or inconclusive.

Results for Cc1cc(S(=O)(=O)Nc2c(NC3CCCCC3)c3ccccc3oc2=O)ccc1F ?
Pf growth 48h: 12%; Shiga toxin inh: -15; NS1 inh: 9%; Pf growth 96h: 10µM*; Cycloheximide cs: 1

Results for CC(=O)Nc1cc(C(=O)N2CCCC2)ccc1S(=O)(=O)c1ccc(C)cc1 ?
Pf growth 48h: 15%; FBPA Giardia inh: 3%; Shiga toxin inh: -6; NS1 inh: 1%; Pf growth 96h: 1.2µM*; Cycloheximide cs: -2

Results for COc1ccc(-n2c(C)cc(C(=O)Cn3c(NCCO)nc4ccccc43)c2C)cc1 ?
Pf growth 48h: 0%; FBPA Giardia inh: 2%; Shiga toxin inh: -9; NS1 inh: -3%; Pf growth 96h: 10µM*; Cycloheximide cs: -2

What do the screens show for `c1ccc(CNc2ncnc3c2ncn3C2CCCCO2)cc1` (configuration not stated)?
FBPA Giardia inh: 2%; Shiga toxin inh: 52; NS1 inh: -4%; Pf growth 96h: -9%; Cycloheximide cs: 32*

How did N#Cc1ccc(CN2CCN(C(=O)CNS(=O)(=O)c3ccc4c(c3)OCCCO4)CC2)cc1 do in these assays?
Pf growth 48h: -21%; Pf growth 96h: -43%

How did Cc1ccc(N2C(=N)SCC2=O)cc1Cl do in these assays?
Pf growth 48h: -13%; FBPA Giardia inh: -8%; Shiga toxin inh: -8; NS1 inh: -9%; Pf growth 96h: inconclusive; Cycloheximide cs: 4
